Source: PubChem BioAssay (Broad Institute)
ID4 SMM: ID4 (human) binding; small molecule microarray, Flag-ID4 binding, fluorescence F/B; hit rate 1.2% among 31,000; calls only; P47928; AID 624137; call rule not given here;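 note: a binder raises fluorescence above local background on the spot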
Target sequence (P47928 whole entry, looked up): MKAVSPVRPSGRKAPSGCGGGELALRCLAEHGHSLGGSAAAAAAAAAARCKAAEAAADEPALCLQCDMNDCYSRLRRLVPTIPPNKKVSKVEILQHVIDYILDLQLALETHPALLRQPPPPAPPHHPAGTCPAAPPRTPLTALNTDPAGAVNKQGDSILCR
An asterisk follows results filed as active; i = inactive; + = active, no number. Many of the other results were omitted from the sample, so hits are more common in it than they were.

SMILES	ID4 SMM
COc1ccccc1NC(=O)COc1ccc(Cl)cc1CO	i
CNC[C@H]1Oc2ccc(NS(=O)(=O)c3cccs3)cc2CC(=O)N([C@H](C)CO)C[C@@H]1C	+
C[C@H](CO)N1C[C@H](C)[C@@H](CN(C)CC2CCCC2)Oc2ncc(-c3ccc(C#N)cc3)cc2C1=O	i
O=C(CSc1nnc(-c2ccccc2)o1)Nc1cccc(Br)c1	i
COC(=O)C(C)Sc1nnc2c3ccccc3n(Cc3ccccc3)c2n1 (stereo not given)	+
CCCc1nnc(NC(=O)c2nc(SC)ncc2Cl)s1	i
O=C(CCc1ccc(O)c(O)c1)C[C@H](CCc1ccc(O)c(O)c1)O[C@@H]1OC[C@@H](O)[C@H](O)[C@H]1O	i
C[C@@H]1CN([C@H](C)CO)C(=O)c2cc(C#Cc3ccccn3)cnc2O[C@@H]1CN(C)Cc1ccccc1	i
CC(=O)Nc1ccc(-n2c(CCC(=O)O)ccc2-c2ccc(C)cc2)cc1	+
CNC[C@H]1OCCCC[C@H](C)Oc2ccc(NS(=O)(=O)c3cccs3)cc2C(=O)N([C@@H](C)CO)C[C@H]1C	i
C=C1CC[C@H]2[C@](C)(CCC[C@]2(C)C(=O)OC)[C@H]1CC/C(C)=C/C(=O)O	i
CN(CC(=O)Nc1ccc(Cl)cc1C(F)(F)F)S(=O)(=O)c1ccc(Br)cc1	i
C[C@H]1CN([C@@H](C)CO)C(=O)c2cc(-c3ccncc3)cnc2O[C@@H]1CN(C)C	+
C[C@H](CO)N1C[C@H](C)[C@H](CN(C)CC2CC2)OCc2cn(nn2)CCCC1=O	i
COC(=O)c1ccccc1NC(=O)C(C)Oc1ccc2c(C)cc(=O)oc2c1 (stereo not given)	i
CNC[C@@H]1Oc2ccc(NS(C)(=O)=O)cc2CC(=O)N([C@@H](C)CO)C[C@H]1C	i
COC(=O)CCSc1nc(SC)nc2sc3c(c12)CC(C)(C)OC3	i
Cc1cc(Cl)cc(Cl)c1OCC(=O)Nc1ccc(Cl)c(-c2nc3ncccc3o2)c1	i
CNC[C@H]1Oc2ccc(NS(=O)(=O)c3ccccc3)cc2C(=O)N([C@@H](C)CO)C[C@H]1C	i
COc1cc(NC(=O)CN(C)S(=O)(=O)c2ccc3ccccc3c2)cc(OC)c1	i
CCCN(C)C[C@H]1Oc2ncc(-c3cccc(C(=O)N(C)C)c3)cc2C(=O)N([C@H](C)CO)C[C@@H]1C	i
Cc1cc(C(F)(F)F)nc(SCC(=O)Nc2ccc(Cl)cc2)n1	i
Cc1cc(NC(=O)CSc2nnnn2-c2ccccc2)ccc1Cl	i
COc1ccc2[nH]cc(CCNC(=O)Nc3ccc(Cl)c(Cl)c3)c2c1	i
Fc1ccc(N(Cc2nc3ccccc3[nH]2)Cc2nc3ccccc3[nH]2)cc1	i
SMILES	ID4 SMM
C[C@@H]1CN([C@H](C)CO)C(=O)c2cc(C#CCN(C)C)cnc2O[C@H]1CN(C)C(=O)c1cccnc1	+
Cc1noc(C)c1NC(=O)N(C)C[C@H]1Oc2ccc(NC(=O)NC(C)C)cc2CC(=O)N([C@@H](C)CO)C[C@@H]1C	i
COc1cc(OC)cc(-c2nnc(SCC(=O)Nc3ccc(Cl)cc3)n2-c2ccc(F)cc2)c1	i
CCC(Sc1nnnn1-c1ccccc1)C(=O)Nc1ccc([N+](=O)[O-])cc1 (stereo not given)	i
COc1ccc(NC(=O)CNC(=O)c2cccc(C)c2)cc1	i
O=C(O)c1cccc(CSc2nnc(-c3ccco3)o2)c1	+
C[C@H]1CN([C@@H](C)CO)C(=O)c2cc(-c3ccc(C(=O)N(C)C)cc3)cnc2O[C@@H]1CN(C)C	i
Cc1ccc([N+](=O)[O-])cc1NC(=O)Cn1cnc2ccccc2c1=O	i
COc1ccc(C(=O)NCc2n[nH]c(=S)n2C)cc1OC	i
C[C@@H]1CC[C@]2(C(=O)OC3OC(CO)C(OC4OC(CO)C(O)C(O)C4O)C(O)C3O)CC[C@]3(C)C(=CCC4[C@@]5(C)CC[C@H](O)[C@](C)(C(=O)O)C5CC[C@]43C)C2[C@]1(C)O (stereo not given in full)	i
CC(C)C(=O)Nc1ccccc1C(=O)OCc1cccc([N+](=O)[O-])c1	i
CCc1c(C)nc(Nc2nc(C)c3ccc(OC)cc3n2)[nH]c1=O	i
CCn1c(SCC(=O)N2CCc3ccccc32)nnc1-c1ccc([N+](=O)[O-])cc1	i
COc1ccc(C2CC(C(F)(F)F)n3ncc(C(=O)Nc4sc5c(c4C#N)CCC(C)C5)c3N2)cc1OC (stereo not given)	i
O=C(CC1(O)C(=O)N(Cc2cccc3ccccc23)c2ccccc21)c1ccc(F)cc1 (stereo not given)	i
CCOc1ccc(-n2c(SCC(=O)c3ccc(Br)cc3)nnc2-c2cccnc2)cc1	i
Cc1ccc(-c2cnc3c(c2)C(=O)N([C@@H](C)CO)C[C@H](C)[C@@H](CN(C)C)O3)cc1	i
Cc1cc(Cl)c(S(=O)(=O)N2CCCCC2)cc1OCC(N)=O	i
Cc1cc(=O)oc2cc(OC(C)C(=O)Nc3sc4c(c3C(N)=O)CCCC4)ccc12 (stereo not given)	+
O=C(Nc1ccc(I)cc1C(=O)NCc1cccnc1)c1ccco1	i
Cc1ccc(NC(=O)Cn2cnc3sc(C(=O)OC(C)C)c(C)c3c2=O)cc1	i
CNC[C@H]1Oc2ccc(NS(=O)(=O)c3ccccc3)cc2C(=O)N([C@H](C)CO)C[C@H]1C	i
Cc1cc(Cl)ccc1NC(=O)c1ccc(OCC(=O)Nc2ccccc2)cc1	i
COC(=O)c1cc(OC)c(OC)cc1NC(=S)N1CCC(C(N)=O)(N2CCCCC2)CC1	+
COC(=O)c1c2oc(c1C(=O)OC)C(=O)N[C@@H](Cc1ccccc1)Cn1cc(nn1)CNC(=O)[C@H](Cc1ccccc1)NC(=O)N[C@@H](CO)CC2	i
SMILES	ID4 SMM
Cc1ccc([N+](=O)[O-])c(OCCCCn2cncn2)c1	i
COc1ccc(S(=O)(=O)N[C@@H]2CCCN(Cc3ccc(OCCO)cc3)C2)cc1	i
COCCOC(=O)N1C(=O)[C@@]2(c3ccccc31)[C@H](c1ccc(O)cc1)N1[C@H](c3ccccc3)[C@H](c3ccccc3)OC(=O)[C@H]1[C@@H]2C(N)=O	i
CNC[C@@H]1Oc2ccc(NC(=O)Nc3c(C)noc3C)cc2CC(=O)N([C@@H](C)CO)C[C@@H]1C	i
C[C@@H]1CN([C@H](C)CO)C(=O)c2cc(C3=CCCCC3)cnc2O[C@H]1CN(C)Cc1ccncc1	i
CC(NC(=O)/C=C/C(=O)O)C(=O)NC(C(=O)NC(Cc1c[nH]c2ccccc12)C(=O)O)C(C)c1c[nH]c2ccccc12 (stereo not given)	i
COc1cc(NC(=O)COc2ccc3ccccc3c2Br)c(OC)cc1Cl	i
Cc1sc(NC(=O)CCn2cnc3ccccc3c2=O)c(C#N)c1C	i
Cc1noc(C)c1NC(=O)N(C)C[C@H]1Oc2ccc(NC(=O)Nc3ccc(F)cc3)cc2CC(=O)N([C@H](C)CO)C[C@H]1C	+
O=C(CSc1nc2ccccc2[nH]1)Nc1cccc(C(F)(F)F)c1	i
